The values below come from PubChem BioAssay AID624396 (The Scripps Research Institute Molecular Screening Center, 2012).

Molecules are shown by their SMILES. Active and inactive are the calls of the source.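 How the source made its calls: active means over 15% of cells apoptotic at 25 µM, or half-maximal dose of 10 µM or lower; inactive means the rest.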

The test concerns MCL1 1780. The test can be described thus: apoptosis induction in cancer cell lines, late-stage follow-up, mechanism study for MCL1-BIM inhibitor project, imaging, DAPI staining, cell line panel, probe (AID 624396). The settings on record: DAPI nuclear morphology, at 25 µM, stronger effect = higher value.

In the case of `CCN1CCN(C(c2ccc(C(F)(F)F)cc2)c2ccc3cccnc3c2O)CC1` (stereo unspecified), the apoptosis was 99% (active).
